High-throughput results: PubChem BioAssay, The Scripps Research Institute Molecular Screening Center
Hits are enriched below; roughly 4.1% of the tested compounds scored in any of these assays.
MBD2 DNA inh – inhibitors of MBD2 binding to methylated DNA, primary screen, biochemical, TR-FRET, DNA-binding domain, human; MBD2 binding to methylated oligonucleotide; inhibition, % at 4.4 µM; AID 686964, 2013; Methyl-CpG-binding domain protein 2 (Homo sapiens), Q9UBB5; actives 0.31% (n = 370,000); in the data active = inhibition above about 13%
PRMT1 FP inh – PRMT1 methyltransferase inhibitors, primary screen, biochemical, fluorescence polarization | actives 1.3% (n = 370,000) | recombinant PRMT1, activity-based probe fluorescence polarization | Protein arginine N-methyltransferase 1 (Homo sapiens), Q99873 | inhibition, % at 2.79 µM;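 active = inhibition above about 21% made by adding two undisclosed values, limit read from the data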
Target sequence (Q99873 whole entry, looked up): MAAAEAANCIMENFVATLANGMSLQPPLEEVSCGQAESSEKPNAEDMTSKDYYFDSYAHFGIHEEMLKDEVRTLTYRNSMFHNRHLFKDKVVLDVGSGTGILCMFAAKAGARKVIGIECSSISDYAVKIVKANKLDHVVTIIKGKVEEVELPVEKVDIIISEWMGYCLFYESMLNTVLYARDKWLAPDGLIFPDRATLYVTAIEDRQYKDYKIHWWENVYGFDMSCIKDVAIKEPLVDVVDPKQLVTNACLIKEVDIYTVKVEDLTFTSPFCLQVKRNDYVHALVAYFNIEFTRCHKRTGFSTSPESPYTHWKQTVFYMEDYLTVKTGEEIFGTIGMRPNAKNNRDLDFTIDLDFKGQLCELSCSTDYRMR
LEDGF integ inh – blockers of LEDGF/p75-dependent integrase strand transfer – biochemical, TR-FRET, high throughput, primary screen. TR-FRET IN-LEDGF/p75 DNA integration, Eu/Cy5. inhibition, % at 3.7 µM. actives 0.64% (n = 370,000);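 active = inhibition above the screen-wide mean plus 3 SD, cut at about 13% in these data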;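 also: signal is the Cy5 over europium emission ratio at 671 and 618 nm; 0% = plate median of compound wells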
ABHD5 PLIN5 PPI – ABHD5-PLIN5 interaction inhibitors, primary screen, cell lysate, split luciferase complementation, luminescence. Perilipin-5 (Homo sapiens) + 1-acylglycerol-3-phosphate O-acyltransferase ABHD5 (Homo …. Split G. princeps luciferase complementation, 4 h. inhibition, % at 4 µM. actives 0.78% (n = 360,000);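 active = inhibition above the mean inhibition across every tested compound plus 3 SD, cut at about 22% in these data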;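 also: 0% = DMSO only wells and the 100% control is not disclosed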
rCAG RNA binder – binders of r(CAG) RNA repeats, primary screen, biochemical, fluorescence. r(CAG) RNA repeat, TO-PRO-1 dye displacement fluorescence. inhibition, % at 3 µM. actives 1.3% (n = 370,000);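 active = inhibition above the plate cutoff, the mean of all test compounds on that plate plus 3 SD, cut at about 35% in these data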;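 also: 0% = DMSO alone and 100% = 100 µM mitoxantrone as full dye displacement; higher means more dye released from RNA so lower well fluorescence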
UHRF1 MBD2 ctr – UHRF1 methylated DNA binding inhibitors, primary screen, counter-screen for MBD2 inhibitor project, biochemical, TR-FRET, human UHRF1, single concentration; inhibition, % at 4.4 µM; E3 ubiquitin-protein ligase UHRF1 (Homo sapiens), Q96T88; UHRF1 binding to methylated oligo; actives 0.75% (n = 370,000); AID 687016, 2013; in the data active = inhibition above about 21%;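 also: UHRF1 SRA domain binding a hemimethylated CpG hairpin DNA probe; 0% = median of test compound wells and 100% = reference inhibitor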
Starred values were filed as active, the others as inactive; x = no result given.

SMILES	MBD2 DNA inh	PRMT1 FP inh	LEDGF integ inh	ABHD5 PLIN5 PPI	rCAG RNA binder	UHRF1 MBD2 ctr
O=C(CC1Sc2ccccc2NC1=O)NCc1ccc(Cl)cc1 (configuration not stated)	-2.4	-1.8	-1.5	4.0	-2.8	27.7*
C=CCN=C1NC(c2ccc(C(F)(F)F)cc2)C(C(=O)OC)=C(C)N1C (configuration not stated)	4.0	-0.5	-0.2	x	5.3	2.0
COc1cc2c[n+](C)c3c4ccccc4ccc3c2cc1OC	65.9*	3.8	4.1	7.4	12.9	-4.7
CCc1nnc(NC(=O)c2ccc(COc3ccccc3Cl)o2)s1	-1.2	1.4	-3.3	4.4	1.4	27.8*
Nc1[nH]c(C(=O)c2ccc(Br)cc2)c(-c2ccc(Cl)cc2)c1C(=O)NCCc1c[nH]c2ccccc12	2.9	-1.6	-2.1	x	6.5	-0.9
CCC(C)NC(=O)c1ccccc1NC(=O)Nc1ccccc1 (configuration not stated)	2.0	1.2	-0.9	-6.9	-1.5	27.2*
COC(=O)C[C@H]1CC[C@@H]2[C@@H](COc3ccc(NC(=O)Nc4cccc(C)c4)cc3C(=O)N2C)O1	1.7	-1.1	-2.6	x	6.8	-0.7
CCc1ccc([C@H]2C(C(=O)O)=C[C@@H](CC)N2S(=O)(=O)c2ccc(C)cc2)cc1	4.6	0.3	-0.9	-5.5	21.0	0.0
O=[N+]([O-])CC(=Nc1ccc(Cl)cc1)N/N=C\c1oc(O)c2ccccc12	4.0	13.9	6.1	-0.5	53.2*	-2.3
O=C(c1ccco1)N1CCN(c2cc(=O)n(-c3ccc(Cl)cc3)c(=O)[nH]2)CC1	1.5	1.8	1.9	12.9	3.2	1.4
COC(=O)C1=C(C)N(C)C(=NCC2CC2)NC1c1ccccc1 (configuration not stated)	10.4	-0.5	0.3	x	1.8	20.5
COc1ccc(N2CCCN(CC(=O)Nc3ccccc3C)CC2)cc1	1.8	2.8	-3.8	x	-1.6	-3.8
Cc1cc(NC(=O)CSc2nc(-c3ccccc3)c(C#N)c(=O)[nH]2)no1	-0.4	1.2	-1.6	-2.0	16.0	0.1
CC[C@]12c3[nH]c4cc(-c5ccco5)ccc4c3CCN1C(=O)[C@@H](CC(=O)NC/C=C(\C)CCC=C(C)C)C[C@@H]2C(=O)N1CCN(C(=O)C2CC2)CC1	-1.4	23.2*	4.2	9.6	19.8	0.7
C[C@H]1[C@@H](N(C)Cc2cccs2)CC[C@@]23CCCN2C(=O)CCC[C@@H]13	3.6	-3.0	-1.1	x	x	-2.7
COc1cccc(CNC(=O)[C@H]2CCCN2C(=O)[C@H]2CCCN2C(=O)c2c(F)cccc2F)c1	2.7	2.6	-0.3	x	-1.0	1.7
Cc1ccccc1Oc1cccc(C(=O)/C(C#N)=C/N(C)C)c1	4.0	0.5	-0.3	3.2	15.5	-1.5
Cc1ccnc(SCc2cc(=O)c(OC(=O)c3ccc(C)c([N+](=O)[O-])c3)co2)n1	4.8	10.7	2.3	x	x	1.7
COC(=O)c1cc(-c2c(C)noc2C)c(=O)n2c1CCC2	-6.6	-3.8	5.6	x	1.3	0.1
CC1(C(=O)Nc2ccc(Cl)c(Cl)c2)CCN1C(=O)C1CCCCC1 (configuration not stated)	-0.4	1.1	1.7	-12.2	2.2	22.1*
COc1ccc2nc3cccc(OC)c3nc2c1	-6.6	8.4	-12.1	-24.8	0.8	-9.1
COc1ccccc1N(O)C1CC(=O)N(c2ccc(F)cc2)C1=O (configuration not stated)	-9.4	31.3*	2.5	-2.4	11.9	-8.0
COC(=O)C1CN(C2CC2)CCS(=O)(=O)N1Cc1cn(Cc2ccc(F)cc2)nn1 (configuration not stated)	9.4	-0.2	-1.9	x	-0.9	12.9
NCCC(=O)Nc1ccc(Cl)cc1C(=O)c1ccc[nH]1	1.6	3.4	-5.0	x	x	0.3
CCOC(=O)C1=C(C)N(c2ccc(OC)cc2)C(=O)/C1=C\c1cccs1	7.8	1.0	1.8	-5.1	3.2	24.9*
CCOC(=O)Cc1csc(NC(=O)CSc2nnc3ccccn23)n1	-9.1	3.4	-0.6	-1.4	0.5	32.5*
